An excerpt weighted towards active compounds, which were near 3.1% of everything screened.
Mito fusion yeast = mitochondrial division inhibition or fusion activation; hit rate 0.23% among 320,000; Potency, µM (doses to about 46.1 µM), most hits filed as activators; S. cerevisiae fusion-defective mutant growth rescue, CellTiterGlo 48 h; note: nearly all actives have a fitted effect of over 45% in size
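Temperature-sensitive fusion-defective S. cerevisiae (e.g. fzo1-1, mgm1-5) were grown with compound in YPEG medium (3% ethanol, 3% glycerol) for 48 hours at 37C. Growth rescue was measured as viability by CellTiterGlo luminescence after 10 minutes at ambient.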
TrxR1 substrate = is turned over as a substrate by rat TrxR1; O89049; purified TrxR1 substrate turnover, NADPH consumption readout; Potency, µM (doses to about 114 µM); hit rate 0.01% among 390,000; AID 588456; note: nearly all actives have a fitted effect of over 50% in size
Target sequence (O89049 whole entry, looked up): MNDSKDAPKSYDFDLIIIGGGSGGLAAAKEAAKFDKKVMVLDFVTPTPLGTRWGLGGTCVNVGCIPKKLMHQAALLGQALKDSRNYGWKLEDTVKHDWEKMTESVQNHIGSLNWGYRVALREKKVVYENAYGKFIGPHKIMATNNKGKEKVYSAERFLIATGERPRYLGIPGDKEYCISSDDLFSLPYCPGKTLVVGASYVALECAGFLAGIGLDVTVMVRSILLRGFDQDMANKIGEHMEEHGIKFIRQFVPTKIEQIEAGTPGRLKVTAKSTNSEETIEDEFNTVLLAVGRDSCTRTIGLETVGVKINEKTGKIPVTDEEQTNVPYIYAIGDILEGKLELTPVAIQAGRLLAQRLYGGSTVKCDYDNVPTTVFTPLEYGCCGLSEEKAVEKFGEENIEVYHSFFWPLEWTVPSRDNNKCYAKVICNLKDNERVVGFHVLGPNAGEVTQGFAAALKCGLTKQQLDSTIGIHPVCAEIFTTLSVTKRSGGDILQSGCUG
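Rat TrxR1, dispensed at 90 nM, was prereduced with 400 uM NADPH (final) for 5 min at ~22 deg C, then incubated with compound 15 min before 400 uM selenite. A first-read NADPH fluorescence drop versus no-compound background flagged substrates.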
A549 tox = A549 cytotoxicity, counter-screen for Nrf2 inhibitors; A549 ARE-Fluc cells, CellTiter-Fluor viability, 18-24 h; Potency, µM (highest dose often 46 µM), most hits filed as inhibitors; hit rate 0.16% among 390,000
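A549 ARE-Fluc cells in 5% FBS OPTI-MEM, 5000 cells/well, rested 2 h then exposed to compounds in concentration-response for 18-24 h at 37 °C. Viability by CellTiter-Fluor fluorescence (Ex 405/Em 525) after 30 min; luciferase luminescence (BugLite, 15 min, RT) read afterwards.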
mIDH1 inhibitor = human IDH1 R132H inhibition | O75874 | IDH1-R132H enzyme, NADPH consumption, diaphorase/resazurin fluorescence | Potency, µM (doses to about 76.6 µM), usual class: inhibitors | hit rate 0.093% among 390,000; note: nearly all actives have a fitted effect of over 65% in size
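IDH1-R132H (0.5 ug/mL dispensed) in pH 7.5 Tris buffer was preincubated 30 min with compound, then given a substrate mix of 0.016 mM NADPH and 2 mM alpha-KG for 80 min at room temperature; remaining NADPH was read by diaphorase/resazurin fluorescence.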
Nrf2 block = blocks Nrf2 signaling | A549 ARE-Fluc reporter, luciferase luminescence, 18-24 h | Potency, µM (titrated, usually from 46 µM), hits mostly inhibitors | hit rate 2.1% among 360,000 | AID 504444; note: nearly all actives have a fitted effect of over 60% in size
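Concentration-response testing used A549 ARE_Fluc cells at 5000 cells/well. Following an 18-24 h compound incubation, viability was read by fluorescence (Ex 405/Em 525) and luciferase output by luminescence.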
rTrxR1 inhibitor = blocks rat thioredoxin reductase 1; hit rate 1% among 390,000; O89049; Potency, µM (series often up to 114 µM), most hits filed as inhibitors; AID 588453; recombinant rTrxR1, NADPH fluorescence consumption, selenite substrate; note: nearly all actives have a fitted effect of over 65% in size
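Rat TrxR1 (90 nM in the dispensed reagent) was pre-reduced with 400 uM NADPH for 5 min at room temperature, then incubated with compound for 15 min. After 400 uM selenite was added, NADPH fluorescence (Ex 340/Em 450 nm) was followed for 8 min.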
A number is an active result; . = inactive; ? = inconclusive; / = not tested or not shown; [ ] = remark or other dose. Calls come from the whole dose curve; as a rule, active = well fitted curve in the direction sought with a large enough effect; inconclusive = small, poorly fitted or top-dose-only effect, or another doubt; inactive = no such curve, though single readings can be large; an effect the other way counts as inactive or inconclusive.

SMILES | Mito fusion yeast | TrxR1 substrate | A549 tox | mIDH1 inhibitor | Nrf2 block | rTrxR1 inhibitor
COCCn1c(=NC(=O)CCS(=O)(=O)c2ccccc2)sc2cc(C)ccc21 | . | . | . | . | . | 40µM
O=[N+]([O-])c1ccc(N2CCN(Cc3cccc([N+](=O)[O-])c3)CC2)cc1 | . | . | ? | . | 21µM | .
COc1cccc(/C=C/c2nc(C#N)c(N3CCC(C(N)=O)CC3)o2)c1 | / | . | . | . | . | 79.4µM
O=C1CCc2cc(S(=O)(=O)Nc3cccc4ccccc34)ccc2N1 | / | / | . | / | ? | /
COc1ccc(S(=O)(=O)N2CCCCC2)cc1NC(=O)c1[nH]c(C)c(C(C)=O)c1C | / | . | . | . | 18µM | .
CC1CN(S(=O)(=O)c2cccc(C(=O)Nc3ccc4c(c3)CCC4)c2)CC(C)O1 (stereo not drawn) | . | . | . | . | 23.1µM | .
Cc1cc(=O)c2ccccc2n1Cc1ccccc1 | . | . | . | . | 16µM | .
Cc1c(CCC(=O)O)c(=O)oc2cc3occ(-c4ccc(F)cc4)c3cc12 | . | . | . | . | . | .
COc1ccc(-c2csc(N3CCN(C(=O)c4ccccc4)CC3)n2)cc1 | . | . | . | . | 13µM | .
NC(=O)CC(NC(=O)c1ccc(Br)cc1)c1ccc(N2CCC(Cc3ccccc3)CC2)c([N+](=O)[O-])c1 (stereo not drawn) | . | . | . | . | ? | .
Cc1cccc(C(=O)Nc2ccc3nc(SCC(=O)N4CCCC4)sc3c2)c1 | / | . | . | . | 18µM | .
O=[N+]([O-])c1ccc(N2CCN(c3ccc(O)cc3)CC2)cn1 | . | . | . | . | 20.6µM | .
O=C(CCS(=O)(=O)c1ccccc1)N(CCCN1CCOCC1)c1nc2ccc(F)cc2s1 | . | . | . | . | . | 7.1µM
COc1ccc(NS(=O)(=O)c2ccc3c(c2)n(C)c(=O)c(=O)n3C)cc1Cl | / | . | . | . | . | .
O=C(Nc1ccc(C(=O)N2CCCCC2)cc1)c1nsc2ccccc12 | / | . | . | . | / | .
COc1ccc(C2Nc3ccccc3C(=O)N2Cc2cccc(-c3ccccc3)c2)cc1COc1ccc(NC(C)=O)cc1 (stereo not drawn) | / | / | . | / | ? | /
CCc1ccc(N2CC(c3nc4ccccc4n3Cc3ccccc3C)CC2=O)cc1 (stereo not drawn) | / | . | . | . | 14.6µM | .
Cc1ccc(C(=O)NCc2ccco2)cc1S(=O)(=O)Nc1cccc(C)c1C | . | . | . | . | / | 79µM
O=C(COc1ccccc1-c1nc(-c2ccccc2)no1)Nc1ccccc1[N+](=O)[O-] | / | . | . | . | 18µM | .
CCSc1nn(CC(=O)Nc2cccc(Cl)c2)c(N)c1S(=O)(=O)c1ccc(OC)cc1 | / | . | ? | . | 18µM | .
NC(Cc1ccccc1)C(O)c1ccco1 (stereo not drawn) | / | . | . | / | . | .
Cc1cc(O)cc2c1O[C@](C)(CCC(=O)O)CC2 | / | . | / | / | / | .
CCSc1ncc(Cl)c(C(=O)Nc2ccc(S(N)(=O)=O)cc2)n1 | . | . | . | . | . | .
O=[N+]([O-])c1cc(Cl)c2cccnc2c1O | ? | . | ? | . | ? | .
COc1cc(/C=C2\CCC(C3CCCC3)C2=O)cc(OC)c1OC (stereo not drawn) | . | . | . | . | . | .
SMILES | Mito fusion yeast | TrxR1 substrate | A549 tox | mIDH1 inhibitor | Nrf2 block | rTrxR1 inhibitor
O=C(CN1C(=O)CCc2cc(S(=O)(=O)N3CCCCC3)ccc21)NCc1ccc(Cl)cc1 | / | . | . | . | / | .
O=C(NCCNc1ccnc2cc(Cl)ccc12)c1ccccc1F | . | . | . | . | 18.4µM | .
COc1ccccc1OCC(=O)N(Cc1nc(-c2ccccc2)no1)C(C)C | . | . | . | . | 13µM | .
COc1ccc(-c2csc(N3CCN(C(=O)c4ccco4)CC3)n2)cc1 | . | . | . | . | . | .
CCOC(=O)c1sc(NC(=O)c2ccc(S(=O)(=O)N3CCCCCC3)cc2)nc1-c1ccccc1 | . | . | . | . | ? | .
CCOC(=O)c1c(C)oc2nc(C)nc(NCCc3ccc(Cl)cc3)c12 | / | . | . | . | . | .
O=C(COc1ncnc2ccc(Br)cc12)Nc1ccc(N2CCOCC2)cc1 | . | . | . | . | . | .
COCCn1c(=O)[nH]c2cc(C(=O)N3CCN(Cc4ccc5c(c4)OCO5)CC3)ccc2c1=O | / | . | . | . | 12µM | .
COc1cc(C(=O)N/N=C(\Cc2ncc[nH]2)c2ccccc2)cc(OC)c1OC | . | . | ? | . | 14.6µM | .
CCCN1C(C(=O)c2ccccc2)=C(OC(=O)c2ccc(C)cc2)c2ccccc2S1(=O)=O | / | . | ? | . | 23µM | .
Cc1ccc(/C=C2\SC(=S)N(CCCC(=O)Nc3ccccc3C(=O)O)C2=O)cc1 | . | . | . | . | 15µM | .
CC(C)(C)c1ccc2c(c1)OC(C(=O)N/N=C\c1ccccn1)CO2 (stereo not drawn) | 16µM | . | . | . | 16µM | .
CCOC(=O)c1c(-c2ccc(F)cc2)csc1/N=C/N(C)C | . | . | ? | . | 16µM | .
CC1=C(C(=O)OC2CCCCCC2)C(c2ccc(Cl)cc2)CC(=O)N1 (stereo not drawn) | / | . | . | . | ? | .
CC(C)(C)C(=O)/C(=C/c1ccncc1)n1cncn1 | . | . | ? | . | . | 18µM
CN(C(=O)Cc1c[nH]c2ccccc12)C(C(=O)Nc1ccc2c(c1)OCO2)c1ccccc1 (stereo not drawn) | . | . | ? | . | 23µM | .
COc1cc(C(C#N)N2N=C(c3ccccc3)CC2c2ccccc2)ccc1O (stereo not drawn) | . | . | . | . | ? | .
Cc1ccc(NC(=O)CC(=O)c2ccc([N+](=O)[O-])cc2)cc1S(=O)(=O)Nc1cccc(Cl)c1 | . | . | ? | . | 16µM | .
O=C(N/N=C/c1ccc([N+](=O)[O-])o1)c1ccncc1 | . | . | ? | . | ? | .
CCOc1ccc(C(=O)Nc2cc(-c3nc4ccccc4o3)ccc2C)cc1Cl | / | . | . | / | . | .
COc1ccc(OC)c(/C=C/C(=O)Nc2cccc(S(=O)(=O)NC3=NCCCCC3)c2)c1 | . | . | . | . | ? | .
CCn1c(=O)sc2cc(NS(=O)(=O)c3ccc(F)c(C)c3)ccc21 | / | . | . | . | 18µM | .
COC(=O)c1c(C)oc2ccc(N(C(=O)c3ccncc3)S(=O)(=O)c3ccccc3)cc12 | . | . | ? | . | / | .
C[C@H](CO)N1C[C@H](C)[C@@H](CN(C)C(=O)Nc2ccc(C(F)(F)F)cc2)Oc2c(NS(=O)(=O)c3cccs3)cccc2C1=O | / | . | . | . | . | .
O=C(Nc1cccc(C(F)(F)F)c1)C1CCN(S(=O)(=O)c2ccc(N3CCCC3=O)cc2)CC1 | . | . | ? | . | 13µM | .
COC(=O)Cc1c(C)c2cc3c(c(C)c2oc1=O)OCN(CCc1ccc(OC)cc1)C3 | / | . | ? | . | . | 79.4µM
O=S(=O)(c1ccc(F)cc1)N1CCN(CCc2ccccc2)CC1 | . | . | . | . | ? | .
